From PubChem BioAssay (NCI)
About 79,000 compounds went through this panel and 15% of them were active in at least one assay; those are over-represented in the sample as a whole. The source made the active and inactive calls. Cut-off read from the data, not from the text of the source: active = growth inhibition above about 70%; inactive = the rest.

How the values were obtained:
[1] = NCI Yeast Anticancer Drug Screen. Data for the rad50 strain (AID 155);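 note: 0% = growth of vehicle-only cultures of the same strain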; conditions: S. cerevisiae rad50 strain growth inhibition; at 50.0 µM; stronger effect = higher value
Procedure, shortened: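 Compounds were tested on a yeast strain with an engineered DNA damage repair alteration; the reported value is growth inhibition normalised to vehicle treatment.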

[2] = NCI Yeast Anticancer Drug Screen. Data for the mec2-1 strain (AID 157); conditions: S. cerevisiae mec2-1 strain, at 50.0 µM, stronger effect = higher value
Procedure, shortened: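 Mutant yeast (mec2-1) grown with compound; growth inhibition relative to vehicle control reported.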

[3] = NCI Yeast Anticancer Drug Screen. Data for the sgs1 mgt1 strain (AID 161);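 note: 0% = growth of cultures given vehicle only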; conditions: S. cerevisiae sgs1 mgt1 strain, at 50.0 µM, stronger effect = higher value
Procedure, shortened: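 Compounds are added to genetically altered yeast, and growth is compared with cultures given vehicle alone to give percent inhibition.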

[4] = NCI Yeast Anticancer Drug Screen. Data for the cln2 rad14 strain (AID 165);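 note: 0% = growth equal to vehicle treated cultures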; conditions: S. cerevisiae cln2 rad14 strain, at 50.0 µM, stronger effect = higher value
Procedure, shortened: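 Readout is yeast growth inhibition versus vehicle-treated controls, using a strain with cln2 and rad14 alterations exposed to compound.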

[5] = NCI Yeast Anticancer Drug Screen. Data for the bub3 strain (AID 167); conditions: S. cerevisiae bub3 mutant strain, at 50.0 µM, stronger effect = higher value
Procedure, shortened: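 Growth of a checkpoint-deficient yeast mutant is measured after compound exposure. Values represent inhibition relative to vehicle.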

[6] = NCI Yeast Anticancer Drug Screen. Data for the mlh1 rad18 strain (AID 175); conditions: S. cerevisiae mlh1 rad18 strain growth inhibition; at 50.0 µM; stronger effect = higher value
Procedure, shortened: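 Genetically defined yeast (DNA repair-deficient) exposed to compounds; growth inhibition determined relative to vehicle.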

Measured: growth inhibition

O=C(O)C1C2Cc3ccccc3C1c1ccccc12 (stereo unspecified)
inactive: [1] -1.6% | [2] -7.55% | [3] 0.95% | [4] 0.6% | [5] -13.7% | [6] -10%

N#CNC(N)=S
inactive: [1] -13.8% | [2] -10.3% | [3] -10.3% | [4] -8.7% | [5] -14.3% | [6] -8.35%

O=Cc1ccccc1O.[La]
inactive: [1] -7.9% | [2] -28.1% | [3] 14.1% | [4] -5.45% | [5] -7.7% | [6] 2.15%

CC1(c2ccccc2)CC12C(=O)NC(=O)NC2=O (stereo unspecified)
inactive: [1] -69.1% | [2] -22.6% | [3] -18.9% | [4] -8.75% | [5] -27.7% | [6] -20.9%

CC1CN1C1=C(Br)C(=O)C(N2CC2C)=C(Br)C1=O (stereo unspecified)
active: [1] 73.7% | [3] 84% | [6] 79.8%
inactive: [2] 23.1% | [4] -3.05% | [5] 62%

O=[C-]C(F)(F)F.[C-]#[O+].[C-]#[O+].[C-]#[O+].[Mo].[c-]1[c-][c-][cH-][c-]1
inactive: [1] 5.2% | [2] 13.3% | [3] 0.8% | [4] 25.9% | [5] 21.4% | [6] 7.05%

O=P1(c2ccccc2)CCCCN1 (stereo unspecified)
inactive: [1] 12.2% | [2] -16.1% | [3] -5.1% | [4] -20.9% | [5] 3.55% | [6] 1.8%

CC(C)CCC1C(=O)N(C)C(=O)N(C)C1=O
inactive: [1] -9% | [2] -6.55% | [3] 3.15% | [4] -0.5% | [5] 0.55% | [6] 2.05%

COc1cc2c(cc1OC)-c1c3c(cc4c1[C@H](C2)N(C)CC4)OCO3
inactive: [1] -5% | [2] -7.7% | [3] -19.8% | [4] 6.75% | [5] -14.2% | [6] -25.5%

C1CC[N-]CC1.CC(=N\O)/C(C)=N/O.CC(=N\O)/C(C)=N/O.CCOC(=O)CC[C-]=O.[Co+2]
inactive: [1] -15.1% | [2] 8.95% | [3] -10.1% | [4] -39.3% | [5] 18% | [6] 9.55%

CC(C)(C)C1=C(Br)C(Br)(C(C)(C)C)OP1(=O)c1ccccc1 (stereo unspecified)
inactive: [1] 7.9% | [2] 8.55% | [3] -22.9% | [4] 5.75% | [5] -5% | [6] -27.5%

CCOc1ccccc1C=C(C#N)C#N
inactive: [1] -2.25% | [2] 6% | [3] 19.1% | [4] 12.2% | [5] 1.75% | [6] -4.15%

N#CC(N)c1ccccc1 (stereo unspecified)
inactive: [1] 13.7% | [2] -14.9% | [3] 17.4% | [4] 1.45% | [5] 14.1% | [6] 12.6%

CCOC(OCC)c1ccc(C(F)(F)F)cc1.[C-]#[O+].[C-]#[O+].[C-]#[O+].[Cr]
inactive: [1] 14.2% | [2] 0.8% | [3] 25.8% | [4] 4.85% | [5] 20.4% | [6] 26.2%

Nc1ccc(Oc2ccc(N)cc2)cc1
inactive: [1] 3.1% | [2] 10% | [3] 14.6% | [4] 11.7% | [5] 12.4% | [6] 26.1%

CCCN(C)C(C)(C)C(=O)c1ccccc1
inactive: [1] 8.8% | [2] -3.95% | [3] -20.2% | [4] -10.2% | [5] -18.9% | [6] -8.1%

CC[C@@H]1C[C@H]2CC3c4[nH]c5ccc(O)cc5c4CCN(C2)C31
inactive: [1] 3.4% | [2] -24.4% | [3] 23.6% | [4] 5.35% | [5] -1.45% | [6] 5.6%

C=C1C(=O)OC2CCN3CC=C(COC(=O)C(C)(O)C4(CO4)C1C)C23 (stereo unspecified)
inactive: [1] 11.1% | [2] 0.95% | [3] -20.9% | [4] -12.8% | [5] -35.5% | [6] -59.5%

Cc1cc(N(CCCl)CCCl)ccc1C1N(Cc2ccc(N(CCCl)CCCl)cc2)CCCN1Cc1ccc(N(CCCl)CCCl)cc1
inactive: [1] 0.8% | [2] 7.8% | [3] -6.2% | [4] -5.1% | [5] -1.35% | [6] 25%

CCOP(=S)(OCC)S/C(C(=O)NC)=C(/C)O
inactive: [1] 64.2% | [2] 22.9% | [3] 35.4% | [4] 65.1% | [5] 55.5%
active: [6] 79.7%

COc1ccc(C(O)(C(=O)OCCSC)c2ccc(OC)cc2)cc1
inactive: [1] -5.1% | [2] 2.85% | [3] -2.6% | [4] -21.5% | [5] 9% | [6] 0.1%

N#C[CH2][Sn]([c]1ccccc1)([c]1ccccc1)[c]1ccccc1
active: [1] 98.8% | [2] 98.8% | [3] 99% | [4] 98% | [5] 98.5% | [6] 98.9%

[N-]=[N+]=C1C(=O)NN=C1c1ccccc1
inactive: [1] -9.6% | [2] -21.9% | [3] -25.4% | [4] 0.5% | [5] -17.2% | [6] 12.8%

CCN1CCOC(O)(c2cc(Cl)cc(Cl)c2Cl)C1 (stereo unspecified)
inactive: [1] 17.4% | [2] -11.2% | [3] 8.9% | [4] -24.7% | [5] 26.1% | [6] 14.8%

O=S(=O)(c1ccccc1)c1ccccc1
inactive: [1] -2.9% | [2] 1.55% | [3] 1.6% | [4] -8.05% | [5] 0.1% | [6] -37.9%

O[C@H]1[C@H](O)[C@@H](O)CN2CC[C@H](O)[C@H]12
inactive: [1] -25.9% | [2] -24.1% | [3] -18.1% | [4] -4.1% | [5] -9.05% | [6] -24.6%

CCCCOP(=O)(Nc1ccc(Cl)cc1)OCCCC
active: [1] 99.3% | [2] 99.7% | [3] 99.5% | [4] 99.2% | [5] 99.4% | [6] 99.5%

O=[N+]([O-])c1ccc(/C=C/C=C/C=C/C=C/c2ccc(S(=O)(=O)F)cc2Cl)c(Cl)c1
inactive: [1] -1.05% | [2] -2.85% | [3] -14.8% | [4] 7.15% | [5] -10.3% | [6] -1.2%

COc1cc(C=C2C(=O)NC(=O)NC2=O)ccc1O
inactive: [1] 1.85% | [2] -23.4% | [3] 5.05% | [4] 4.3% | [5] -2% | [6] 6.35%

N=P(c1ccccc1)(c1ccccc1)c1ccccc1.[Cr+6].[N-]=C=S.[N-]=C=S.[N-]=C=S.[N-]=C=S.[NH2-].[NH2-]
inactive: [1] 3.95% | [2] -2.55% | [3] -3.6% | [4] -3.35% | [5] -2.1% | [6] 0%

CCOC(=O)C1C(C=C(C)C)C1(C)C (stereo unspecified)
inactive: [1] -14.3% | [2] -17.4% | [3] -8.8% | [4] -10.8% | [5] -16.6% | [6] -3.95%

Cc1ncc([N+](=O)[O-])n1C(C)C(=O)Nc1ccc(N(CCCl)CCCl)cc1 (stereo unspecified)
inactive: [1] -6.2% | [2] 10.3% | [3] 3.5% | [4] -2.3% | [5] -4.65% | [6] 13.2%

NC(CSSCC(N)C(=O)c1ccccc1)C(=O)c1ccccc1 (stereo unspecified)
inactive: [1] 23.9% | [2] 0.8% | [3] 9.3% | [4] 6% | [5] 6.55% | [6] 4.35%

CCN1CCC2OCOC2C1 (stereo unspecified)
inactive: [1] 8.5% | [2] 2.85% | [3] 2.9% | [4] 0.5% | [5] -0.05% | [6] 33.6%

N.N.N.N.O=C([O-])CCl.O=C([O-])CCl.[Co+3].[O-][Cl+3]([O-])([O-])[O-]
inactive: [1] -32.1% | [2] -0.45% | [3] -30.4% | [4] 26.7% | [5] -6.5% | [6] -17.5%

O=S(=O)(O)C(Br)(Br)Br
inactive: [1] 29.4% | [2] 5.3% | [3] 23.6% | [4] -26.9% | [5] 7.25% | [6] 28.2%

CN1C2CCC1CC1(C2)SCCS1
inactive: [1] 2.5% | [2] 3.85% | [3] 3.1% | [4] 6.2% | [5] 6.85% | [6] 4.45%

NC(=O)OC(CCl)CCl
inactive: [1] 35.2% | [2] -10.1% | [3] -9% | [4] -13.3% | [5] -10% | [6] -4.3%

c1ccc(C2(N3CCOCC3)CSC2)cc1
inactive: [1] -6.05% | [2] -4.8% | [3] 1.15% | [4] -16.9% | [5] -44.6% | [6] -6.75%

C1CCC(N2CSC3CCCCC32)CC1 (stereo unspecified)
inactive: [1] -0.65% | [2] -12.2% | [3] 4.35% | [4] -18.2% | [5] 16.2% | [6] 5.6%

CN(C(=O)COc1ccc([N+](=O)[O-])cc1Cl)c1ccc(S(=O)(=O)F)cc1
inactive: [1] 13.8% | [2] -1.85% | [3] -10.9% | [4] -10.4% | [5] 1.25% | [6] 16.5%
